The values below come from PubChem BioAssay.

Activity calls are given as the source filed them.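 The calls were made as follows, unless noted: active = inhibition of the reporter signal at or above 50%; inactive = inhibition below 50%.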

A short description of experiment [1]: inhibitors of TNFa-induced NFkB p65 translocation, primary screen, imaging, HUVEC, MLSMR starter and 10KST1 sets (AID 438;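 active = inhibition above 20% together with a positive visual image hit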;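 also: compound added about 3h40 before a 20 min TNFalpha stimulation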;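 as to inhibition: signal is the nuclear over cytoplasmic p65 intensity ratio per well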). Particulars: HUVEC TNFa-induced p65 nuclear translocation; cell count: measured here: nuclei count (cytotoxicity indicator), at 2.08 µM; inhibition: at 2 µM, stronger effect = higher value, 0% TNFa-plus-vehicle, 100% no-TNFa wells.
Experiment [2] in a line: inhibitors of mutant huntingtin aggregation, primary screen, imaging, exon1htt(103Q)mCFP cells, high-content imaging (AID 483;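 active = visual image review flags a hit and inhibition of aggregation exceeds 20%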;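 also: compound exposure lasted 3 days before fixation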;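 as to nuclei count: percent of the per-plate median nuclei count of sample wells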). To be noted: exon1htt(103Q)mCFP cell line, aggregate imaging, at 2 µM; inhibition of aggregation: stronger effect = higher value; nuclei count: measured here: cell count, toxicity.
Experiment [3] can be described thus: inhibitors of E-selectin induction by TNFa, primary screen, imaging, HUVEC, immunofluorescence, MLSMR starter and 10KST1 sets (AID 487;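 active = visually confirmed hit in the image check and inhibition above 20%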;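 as to inhibition: signal is fraction of cell area covered by stained E-selectin grains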;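 as to nuclei count: 100% = median nuclei count of all wells on the same plate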). Particulars: HUVEC TNFalpha-induced E-selectin immunofluorescence imaging, at 2 µM; inhibition: stronger effect = higher value; nuclei count: measured here: cell number, toxicity.
The target of experiment [4] is Voltage-gated potassium channel subunit beta-2 (Rattus norvegicus) (UniProt P62483). Put plainly: KvBeta enzyme negative modulators, primary screen, biochemical, NADPH fluorescence (AID 622;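 active = fluorescence slope higher than the sample average by over 3 SD, cut at about -0.22 in these data, passing the limit was not always enough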;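 also: slope of raw intensity against log time taken from 70 to 1610 s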). To be noted: recombinant KvBeta, 4-cyanobenzaldehyde reduction, at 10 µM, stronger effect = higher value.
Experiment [5] shares this target. In words: KvBeta positive modulators, primary screen, biochemical, NADPH fluorescence (AID 623;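 active = NADPH fluorescence slope more negative than the mean of all samples by about 3 SD, 99.7% confidence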;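 also: fluorescence intensity change per second fitted from 20 to 320 s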). To be noted: Recombinant KvBeta, NADPH fluorescence decrease slope, 10 min; at 10 µM; stronger effect = lower value.
Experiment [6] deals with Alpha-2C adrenergic receptor (Homo sapiens) (UniProt P18825). Put plainly: modulators of alpha2C/GIRK thallium flux, primary screen, cell-based, HEK293 alpha2C/GIRK1/2 (AID 624;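 active = fluorescence slope after compound addition differing from the mean of all screened samples at 99.7% confidence, in either direction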;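 also: slope of fluorescence ratio to pre-addition baseline per second over 15 to 24 s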). Particulars: thallium flux BTC fluorescence, at 10 µM, actives lie on both sides.
The nature of experiment [7]: inhibitors of Sendai virus-induced IRF3 signaling, primary screen, TLR/RLR signaling modifier project, cell-based, Sendai virus stimulus, luciferase, 10K MLSCN set (AID 602276;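 active = inhibition at or above 50% at 10 µM; inactive = inhibition below 50%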;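 also: firefly luciferase from ISG56 promoter only with Renilla not read in this screen; 0% = Sendai virus plus DMSO and 100% = medium plus DMSO without virus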). Particulars: HEK293 RL24 IRF3 luciferase reporter, at 10 µM, stronger effect = higher value.
Experiment [8] can be described thus: inhibitors of poly I:C-induced TLR3 signaling, primary screen, cell-based, poly I:C stimulus, luciferase, 10K MLSCN set (AID 602277). To be noted: HEK293-TLR3 RL24 IRF3 luciferase reporter, at 10 µM, stronger effect = higher value.

Alpha-2C adrenergic receptor (Homo sapiens), sequence (P18825 whole entry, looked up): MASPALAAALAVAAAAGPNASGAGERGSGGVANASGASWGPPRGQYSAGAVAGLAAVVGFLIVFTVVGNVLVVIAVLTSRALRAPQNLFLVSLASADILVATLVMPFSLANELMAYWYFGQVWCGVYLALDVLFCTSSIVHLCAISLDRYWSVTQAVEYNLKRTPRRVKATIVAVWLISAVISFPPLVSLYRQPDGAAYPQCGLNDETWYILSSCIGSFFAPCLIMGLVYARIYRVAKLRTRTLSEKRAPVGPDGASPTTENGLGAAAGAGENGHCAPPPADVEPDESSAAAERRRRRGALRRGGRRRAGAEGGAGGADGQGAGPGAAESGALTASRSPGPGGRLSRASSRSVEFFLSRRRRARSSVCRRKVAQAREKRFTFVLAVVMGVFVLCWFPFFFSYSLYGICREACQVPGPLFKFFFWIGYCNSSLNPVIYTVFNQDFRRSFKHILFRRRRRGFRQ
Voltage-gated potassium channel subunit beta-2 (Rattus norvegicus), sequence (P62483 whole entry, looked up): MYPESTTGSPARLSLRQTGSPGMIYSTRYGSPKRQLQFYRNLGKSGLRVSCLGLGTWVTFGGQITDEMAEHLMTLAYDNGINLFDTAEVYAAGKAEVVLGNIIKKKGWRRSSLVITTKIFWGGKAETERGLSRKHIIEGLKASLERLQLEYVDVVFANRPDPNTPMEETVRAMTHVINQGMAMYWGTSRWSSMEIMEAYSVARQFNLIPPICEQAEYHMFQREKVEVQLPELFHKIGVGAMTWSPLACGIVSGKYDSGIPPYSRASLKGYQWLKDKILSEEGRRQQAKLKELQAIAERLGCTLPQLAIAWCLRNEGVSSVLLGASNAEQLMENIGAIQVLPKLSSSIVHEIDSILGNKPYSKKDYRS

With `CCCc1nnc(SCC(=O)N2CCOCC2)n1Cc1ccco1`, in experiment [1], the cell count is 660. Also, the inhibition in experiment [1] is -2.2% (inactive); in experiment [3], -0.5% (inactive); in experiment [7] it was 19.5% (inactive); in experiment [8] it was 22.7% (inactive). In experiment [2], the inhibition of aggregation is -10.6% (inactive). Also, the values for the nuclei count in experiment [2] and in experiment [3] were 96.5% and 101%, respectively. Also, the fluorescence slope in experiment [4] is -0.617 (inactive). Moreover, the NADPH fluorescence slope in experiment [5] is -5.1e-05 (inactive). For the same compound, in experiment [6], the slope was 0.0036 (inactive).

Regarding `O=C(Nc1nc2c(s1)CCCC2)C1COc2ccccc2O1` (centres undefined), the cell count in experiment [1] was 695. Further, the inhibition in experiment [1] is -13.1% (inactive); in experiment [3], -26.2% (inactive); in experiment [7], 31% (inactive); in experiment [8], -19.8% (inactive). Moreover, in experiment [2], the inhibition of aggregation is 30.9% (inactive). Further, the nuclei count in experiment [2] stood at 110%; in experiment [3], 114%. The fluorescence slope in experiment [4] is -0.517 (inactive). In experiment [5], the NADPH fluorescence slope was -1.6e-05 (inactive). In experiment [6], the slope was 0.00646 (inactive).

Turning to `CCCCOC(=O)CNc1nnc(SCC(=O)OCC)[nH]c1=O`, in experiment [1], the cell count was found to be 659. Also, the inhibition in experiment [1] is -10.5% (inactive); in experiment [3], -32.4% (inactive); in experiment [7], 2.96% (inactive); in experiment [8] it was -3.08% (inactive). The inhibition of aggregation in experiment [2] was 9.9% (inactive). The nuclei count in experiment [2] came to 94.8%; in experiment [3], 110%. Further, in experiment [4], the fluorescence slope is -0.572 (inactive). The NADPH fluorescence slope in experiment [5] was -7.9e-06 (inactive). Also, the slope in experiment [6] is 0.00508 (inactive).

For `CCOC(=O)c1cnc(-n2cc(C)cn2)nc1Nc1ccccc1OC`, the cell count in experiment [1] turned out to be 750. For the same compound, the inhibition in experiment [1] is -2.8% (inactive); in experiment [3], 12.5% (inactive); in experiment [7], 2.82% (inactive); in experiment [8], 10.8% (inactive). For the same compound, the inhibition of aggregation in experiment [2] is 17.8% (inactive). For the same compound, the nuclei count is 105% in experiment [2] and 114% in experiment [3]. Moreover, the fluorescence slope in experiment [4] is -0.641 (inactive). Besides, in experiment [5], the NADPH fluorescence slope was -4.8e-05 (inactive). Moreover, the slope in experiment [6] was 0.0064 (inactive).

For `CSCCC(N=CC1=C(O)CC(C)(C)CC1=O)C(=O)O` (centres undefined), the cell count in experiment [1] was determined as 405. The inhibition was 1.8% (inactive) in experiment [1], -0.2% (inactive) in experiment [3], 15.3% (inactive) in experiment [7] and 22.3% (inactive) in experiment [8]. Also, the inhibition of aggregation in experiment [2] is -10.8% (inactive). For the same compound, the nuclei count amounted to 104% in experiment [2] and 118% in experiment [3]. The fluorescence slope in experiment [4] is -0.363 (inactive). Moreover, the NADPH fluorescence slope in experiment [5] is -4.2e-05 (inactive). For the same compound, in experiment [6], the slope is 0.00607 (inactive).

For `CN(C)c1ccc(/C(=N\O)c2ccccc2)cc1`, the cell count in experiment [1] was found to be 429. The inhibition in experiment [1] is 1.2% (inactive); in experiment [3], 25.3% (inactive); in experiment [7], -24.9% (inactive); in experiment [8], -21.7% (inactive). Further, the inhibition of aggregation in experiment [2] is -6.9% (inactive). The nuclei count in experiment [2] is 93.6%; in experiment [3], 103%. Further, in experiment [4], the fluorescence slope was -0.465 (inactive). Further, in experiment [5], the NADPH fluorescence slope was 1.6e-05 (inactive). For the same compound, the slope in experiment [6] was 0.00326 (inactive).

With `COc1cc(CN(C)CC(=O)c2[nH]c(C)c(C(C)=O)c2C)ccc1OC(F)F`, the cell count in experiment [1] stood at 443. Moreover, the inhibition in experiment [1] was 1.6% (inactive); in experiment [3] it was -86.8% (inactive); in experiment [7] it was -17.1% (inactive); in experiment [8], -82.6% (inactive). Also, in experiment [2], the inhibition of aggregation was -11% (inactive). Also, the nuclei count in experiment [2] was determined as 95.9%; in experiment [3] it was 129%. Also, the fluorescence slope in experiment [4] is -0.616 (inactive). In experiment [5], the NADPH fluorescence slope was -2.3e-05 (inactive). The slope in experiment [6] is 0.00408 (inactive).

As to `CC(CCc1ccccc1)NC(=O)CSc1nc(N)cc(N)n1` (centres undefined), in experiment [1], the cell count was 253. The inhibition in experiment [1] is -6% (inactive); in experiment [3] it was -41.5% (inactive); in experiment [7], 8.76% (inactive); in experiment [8] it was 10.6% (inactive). In addition, the inhibition of aggregation in experiment [2] was -23.7% (inactive). Moreover, the figures for the nuclei count in experiment [2] and in experiment [3] were 10.8% and 99.2%, respectively. The fluorescence slope in experiment [4] is -0.483 (inactive). The NADPH fluorescence slope in experiment [5] is -4.4e-05 (inactive). Moreover, in experiment [6], the slope was 0.00545 (inactive).

On to `CCOC(=O)N1CCC(NC(=O)CCN2C(=O)COc3ccccc32)CC1`, for which the cell count in experiment [1] was determined as 322. The inhibition is -2.6% (inactive) in experiment [1], -22.4% (inactive) in experiment [3], 17% (inactive) in experiment [7] and 17.2% (inactive) in experiment [8]. Besides, the inhibition of aggregation in experiment [2] was 11.5% (inactive). Moreover, the nuclei count is 106% in experiment [2] and 127% in experiment [3]. Also, the fluorescence slope in experiment [4] is -0.27 (inactive). Moreover, the NADPH fluorescence slope in experiment [5] is 1.7e-05 (inactive). The slope in experiment [6] was 0.00554 (inactive).

As for `Nn1c(SCC(=O)Nc2ccc3c(c2)OCO3)nnc1C1CC1`, in experiment [1], the cell count turned out to be 363. Further, the inhibition was 4.8% (inactive) in experiment [1], -16% (inactive) in experiment [3], 4.52% (inactive) in experiment [7] and 17.1% (inactive) in experiment [8]. Besides, the inhibition of aggregation in experiment [2] was 0.8% (inactive). Also, the nuclei count in experiment [2] is 100%; in experiment [3], 111%. Further, the fluorescence slope in experiment [4] was -0.574 (inactive). For the same compound, the NADPH fluorescence slope in experiment [5] was -5.7e-05 (inactive). Besides, in experiment [6], the slope was 0.00672 (inactive).

Regarding `CC(CN(C)Cc1ccccc1)OC(=O)c1ccc2c(c1)OCCO2` (centres undefined), the cell count in experiment [1] was 596. Moreover, the inhibition in experiment [1] was 0% (inactive); in experiment [3] it was -40.2% (inactive); in experiment [7], 8.96% (inactive); in experiment [8], 8.88% (inactive). In addition, in experiment [2], the inhibition of aggregation was -0.4% (inactive). The figures for the nuclei count in experiment [2] and in experiment [3] were 126% and 109%, respectively. For the same compound, the fluorescence slope in experiment [4] is -0.48 (inactive). Also, the NADPH fluorescence slope in experiment [5] was -5.1e-05 (inactive). In experiment [6], the slope is 0.00539 (inactive).

As for `C=CCNC(=O)c1cccc(Br)c1`, in experiment [1], the cell count was determined as 399. In addition, the inhibition in experiment [1] is 6.3% (inactive); in experiment [3], -24.7% (inactive); in experiment [7], -5.88% (inactive); in experiment [8] it was 7.57% (inactive). The inhibition of aggregation in experiment [2] was -3.3% (inactive). Further, the values for the nuclei count in experiment [2] and in experiment [3] were 101% and 115%, respectively. For the same compound, the fluorescence slope in experiment [4] is -0.448 (inactive). Also, in experiment [5], the NADPH fluorescence slope is 1.8e-05 (inactive). In addition, the slope in experiment [6] is 0.00497 (inactive).

Turning to `CN1CCN(c2oc(COc3ccc(-c4ccccc4)cc3)nc2C#N)CC1`, the cell count in experiment [1] came out at 3. Also, the inhibition was 117% (active) in experiment [1], -35.9% (inactive) in experiment [3], 8.52% (inactive) in experiment [7] and -19.8% (inactive) in experiment [8]. In addition, in experiment [2], the inhibition of aggregation was 18.4% (inactive). Further, the nuclei count in experiment [2] was found to be 98.4%; in experiment [3] it was 111%. In addition, the fluorescence slope in experiment [4] was -0.425 (inactive). Also, in experiment [5], the NADPH fluorescence slope was 1e-05 (inactive). For the same compound, the slope in experiment [6] is 0.00577 (inactive).

For `Cc1nc(CNS(=O)(=O)c2cccc(F)c2)cs1`, the cell count in experiment [1] was determined as 307. Moreover, the inhibition in experiment [1] was 5% (inactive); in experiment [3] it was -10.3% (inactive); in experiment [7] it was 7.13% (inactive); in experiment [8], 20.4% (inactive). In experiment [2], the inhibition of aggregation was 14.1% (inactive). Besides, the nuclei count in experiment [2] was 87.9%; in experiment [3] it was 92.4%. For the same compound, the fluorescence slope in experiment [4] is -0.506 (inactive). In addition, the NADPH fluorescence slope in experiment [5] was -3.7e-05 (inactive). The slope in experiment [6] is 0.00673 (inactive).
